# Compound activity as filed in PubChem.
# Only some compounds are listed: those with a hit (about 2% of all), similar ones and a draw of the others.
# M4 PAM: positive allosteric modulators of human muscarinic M4 receptor; activation, % at 3 µM; CHO-K1 hM4/Gqi5, Fluo-8 calcium fluorescence, ACh EC20; 0% = ACh EC20, 100% = maximal ACh; P08173; AID 624126; hit rate 0.4% among 360,000;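 active means activation above its plate's cutoff, the mean activation of sample wells plus 3 SD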
# Target sequence (P08173 whole entry, looked up): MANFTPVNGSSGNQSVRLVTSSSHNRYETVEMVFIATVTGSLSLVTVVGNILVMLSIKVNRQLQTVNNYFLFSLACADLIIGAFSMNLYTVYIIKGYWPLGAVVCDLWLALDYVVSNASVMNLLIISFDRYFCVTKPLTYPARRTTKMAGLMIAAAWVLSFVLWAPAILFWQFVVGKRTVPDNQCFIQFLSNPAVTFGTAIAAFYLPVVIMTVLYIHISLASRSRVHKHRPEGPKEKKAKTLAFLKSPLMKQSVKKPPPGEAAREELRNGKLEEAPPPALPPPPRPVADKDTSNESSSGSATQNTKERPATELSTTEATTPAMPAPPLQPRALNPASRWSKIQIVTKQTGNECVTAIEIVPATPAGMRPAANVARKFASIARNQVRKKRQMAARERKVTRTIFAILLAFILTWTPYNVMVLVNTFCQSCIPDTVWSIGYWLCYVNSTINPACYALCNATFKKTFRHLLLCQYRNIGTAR
# CHRM4 antagonist: antagonists of human muscarinic M4 receptor (CHRM4); P08173; CHO-hM4 cells, ACh EC80, Fluo-8 calcium fluorescence; inhibition, % at 3 µM; hit rate 0.73% among 360,000;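 active means inhibition above its plate's cutoff, the mean inhibition of sample wells plus 3 SD, cut at about 27% in these data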;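 further: 0% = acetylcholine EC80 with DMSO and 100% = DMSO without agonist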
# CHO-K1 Ca PAM: nonselective activator or artifact in parental CHO-K1 calcium assay; ATP EC20, Fluo-8 calcium fluorescence; 0% at ATP EC20, 100% at ATP max; activation, % at 3 µM; hit rate 0.02% among 360,000;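 active means activation above the run cutoff, the mean activation of all test compounds plus 3 SD, cut at about 40% in these data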;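 further: peak over basal fluorescence ratio in a 140 s read after ATP addition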
# CHRM4 agonist: agonists of human muscarinic M4 receptor (CHRM4) | activation, % at 3 µM | CHO-K1 hM4/Gqi5, Fluo-8 calcium fluorescence; vehicle 0%, full acetylcholine response 100% | P08173 | AID 624127 | hit rate 0.14% among 360,000;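 active means activation above the run mean over all test wells plus 3 SD, cut at about 32% in these data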;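 further: peak over basal fluorescence ratio per well then scaled between controls; 0% = DMSO wells and 100% = acetylcholine at EC100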
# CHO-K1 Ca antag: counter-screen for M1 antagonists: effect in parental CHO-K1 cells. ATP-induced calcium, Fluo-8 fluorescence. inhibition, % at 3 µM. hit rate 0.6% among 360,000. AID 602250;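 active means inhibition above a per-plate cutoff, the plate's mean sample inhibition plus 3 SD, cut at about 24% in these data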;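 further: 0% = DMSO plus EC80 ATP and 100% = DMSO alone without ATP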
# M1 ag parental: counter-screen for M1 agonists: effect in parental CHO-K1 cells. hit rate 0.48% among 360,000. activation, % at 3 µM. AID 602248. Fluo-8 calcium fluorescence; scaled to maximal ATP response, vehicle zero; in the data active means activation above about 15%;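 further: untransfected CHO-K1 host cells lacking M1 receptor as counterscreen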
# Active calls of the source: *; + = active, no number.
SMILES,M4 PAM,CHRM4 antagonist,CHO-K1 Ca PAM,CHRM4 agonist,CHO-K1 Ca antag,M1 ag parental
CC1CCN(C(=O)N2c3ccccc3Sc3ccccc32)CC1,-7,5,5,0,-8,0
CC(C)CNC(=O)c1cc(-c2ccco2)on1,5,-7,28,2,-11,1
Cc1oc2c(CN3CCOCC3)c(O)ccc2c(=O)c1-c1ccc(Br)cc1,-20,38*,-3,0,4,0
O=C(CCNc1ccc(Cc2ccncc2)cc1)c1cccc([N+](=O)[O-])c1,-19,28*,5,3,-11,2
COc1ccc(-c2c[n+](CC(=O)N3c4ccccc4Sc4ccccc43)c3n2CCC3)cc1,-69,53*,13,0,-12,0
O=c1[nH]c(=O)n(Cc2ccccc2)c2c1C(C(F)(F)F)(C(F)(F)F)N=C(c1ccco1)N2,10,-5,15,4,4,4
COc1ccc(CNc2cccc(F)c2)cc1Br,0,-7,32,0,-31,1
CCOC(=O)N1CCN(Cc2c(O)ccc3ccccc23)CC1,0,-5,-7,4,-3,16*
CCOc1ccc(S(=O)(=O)N(C)c2ccc(OCC(=O)Nc3nc(-c4cc(OC)ccc4OC)cs3)cc2)cc1,30*,-7,-2,0,3,0
CC1(C(=O)NS(=O)(=O)c2ccc(F)cc2F)CCN1C(=O)Cc1ccccc1 (stereo not drawn),-3,5,-10,0,5,0
Cc1ccc(N=Nc2c(O)[nH]c(=O)[nH]c2=O)cc1S(=O)(=O)Nc1ccc(Br)cc1,6,-15,9,1,-14,0
Fc1ccc(-[n+]2nc(Nc3ccccc3)sc2-c2c(Cl)cccc2Cl)cc1,-18,13,2,22,-7,15*
O=C(Nc1ccccc1Cl)NC1(C(=O)N2CCCCC2)CCCCC1,11,3,5,0,-2,0
Cc1ccc(C2CC(c3ccccc3)=NN2C(=S)Nc2ccccc2)o1 (stereo not drawn),-11,39*,23,7,-6,2
CC(=O)c1c(C)nc2ccc([N+](=O)[O-])cc2c1-c1ccccc1,14*,-27,4,2,-11,1
O=C(CCNc1cccc(F)c1)c1cccc([N+](=O)[O-])c1,-8,-14,8,1,-12,1
Cc1c(C(=O)NCc2ccc([N+](=O)[O-])cc2)sc(=O)n1Cc1ccc(-c2ccccc2)cc1,7,-2,18,2,0,0
CC(C)C1CC(CCN)(c2ccccc2)CCO1 (stereo not drawn),-13,48*,17,1,-7,0
CCO[C@@H]1OC(C(=O)NCc2ccccc2)=C[C@H](c2csc3ccccc23)[C@H]1CCCO,-14,27*,-7,42*,2,6
CN(c1ccccc1)S(=O)(=O)c1cccc(NC(=O)c2ccncc2)c1,-24,8,-1,16,4,15*
CCc1ccc(NC2=NCC(=O)N2Cc2ccc3c(c2)OCO3)cc1,21*,-6,19,2,-5,1
CC(=O)c1cn(CC(=O)Nc2ccccc2C(F)(F)F)c2ccccc12,-2,-9,-23,2,27*,1
CCc1nnc(NC(=O)CSc2nc3ccccc3s2)s1,7,-1,-6,1,-2,0
O=C(NNC(=O)c1ccc(Cl)s1)c1csc(N2CCOCC2)n1,2,0,-10,0,14,0
O=S(=O)(c1ccc(Oc2ccc(S(=O)(=O)N(CCO)CCO)cc2)cc1)N(CCO)CCO,-1,-6,17,0,-2,0
SMILES,M4 PAM,CHRM4 antagonist,CHO-K1 Ca PAM,CHRM4 agonist,CHO-K1 Ca antag,M1 ag parental
COc1ccc(S(=O)(=O)N2CCC(C(=O)NCCc3ccccc3)CC2)cc1OC,2,-7,6,3,-11,0
COc1ccc(NC(=O)C(c2cc3c(cc2[N+](=O)[O-])OCO3)N(C)Cc2ccccc2)cc1 (stereo not drawn),-6,-6,29,-1,-3,22*
CC(C)(CO)CNC(=O)CCc1nnc(C2(c3ccc(Cl)cc3)CCC2)o1,-2,2,-1,1,4,0
CC(C)(C)c1ccc(Nc2n[nH]c3ccccc23)cc1,21*,-23,-11,-1,-17,0
Fc1ccc(/C=C2\CCCC3=C2Nc2ncnn2C3c2ccc(F)cc2)cc1 (stereo not drawn),-16,28*,3,16,19,5
CC1CCCCC1NC(=O)C1CCC(CNc2c(N3CCCCC3)c(=O)c2=O)CC1 (stereo not drawn),-2,-9,7,0,-1,0
COCCNC(=S)N1CCC(C(=O)c2ccc(F)cc2)CC1,1,-10,6,3,-9,1
CCOc1ccc(S(=O)(=O)Nc2cccc(C(=O)NCC(c3ccccc3)N(C)C)c2)cc1 (stereo not drawn),5,-12,19,16,-15,12
Nc1ccc(NS(=O)(=O)c2ccccc2)cc1,2,-4,2,2,5,0
O=C(Nc1ccc(Cl)c(Cl)c1)OCc1cccnc1,-17,34*,-1,17,27*,8
CC1CCN(CC(=O)Nc2ccccc2C(=O)c2ccccc2)CC1,-2,7,23,-2,-8,1
O=C1CCCN1CCCNc1nc(NCc2cccs2)nc2ccsc12,-15,53*,-12,96*,22,56*
Cc1cc(OCC(=O)Nc2ccc3oc(-c4ccncc4)nc3c2)ccc1Cl,5,-11,13,0,-5,0
CS(=O)(=O)c1ccc(NS(=O)(=O)c2ccc(Cl)c(C(=O)NCc3ccco3)c2)cc1,24*,-39,-17,0,-19,0
Cn1nc(C(C)(C)C)cc1C(=O)NCc1ccc2c(c1)OCO2,-9,10,-5,13,39*,13
CS(=O)(=O)c1ccc(-c2nn[nH]n2)cc1,8,-15,16,1,-8,0
O=C(Nc1cccc(-c2cccc(F)c2)c1)C1CCN(Cc2ccc(CO)o2)CC1,-4,-19,-12,10,2,4
Cc1cc(C)c(C(=O)O)c(Cl)n1,-8,3,-8,11,9,2
CCCNC(=O)C1(C)CCCN(Cc2cccn2C)C1 (stereo not drawn),6,-12,3,0,-2,0
